# Source: PubChem BioAssay
# Active and inactive are the calls of the source. Unless noted, no rule for the calls is given here.
# Assays:
# [1] = tested on: Wnt5a (protein binding on small-molecule microarray); assay: small molecules binding Wnt5a protein – biophysical, small-molecule microarray, 635/667 nm fluorescence, primary screen (AID 1142); conditions: 635 nm fluorescence, higher = more signal;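 also: fluorescence read at 667 nm with signal to noise per printed feature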
# [2] = ATP-based viability of Huh7 replicon cells – cell-based, CellTiter-Glo luminescence, basal, 48 h, cytotoxicity control for HCV replication inhibitor project, primary screen (AID 1143); conditions: higher = more signal, called active from +8 up or from −8 down;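 also: Huh7 hepatoma cells carrying a hepatitis C replication reporter with no stimulus; test concentration not given here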
# [3] = Pseudomonas biofilm growth suppression – PAO1 strain, BacTiter-Glo luminescence, LB-PBS, primary screen (AID 1144); conditions: P. aeruginosa PAO1 biofilm, 12 h, higher = more signal
# [4] = basal CRE-LacZ reporter activity in PC12 – cell-based, unstimulated, primary screen (AID 1145); conditions: no forskolin, luminescence, 4.5 h, higher = more signal, called active from +8 up or from −8 down
# [5] = forskolin-driven CRE-LacZ activity in PC12 – cell-based, CRE-LacZ reporter, forskolin-stimulated, primary screen (AID 1146); conditions: luminescence, 4.5 h, higher = more signal, called active from +8 up or from −8 down;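 also: PC12 cells with 6xCRE LacZ reporter stimulated by forskolin 10 µM; beta-galactosidase reporter signal reflecting CREB driven transcription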
# [6] = biological target: Streptavidin (Streptomyces avidinii) (UniProt P22629); assay: compounds binding control protein streptavidin – biophysical, small-molecule microarray, 635/667 nm fluorescence, artefact control for SMM compound annotation, primary screen (AID 1147); conditions: higher = more signal;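 also: signal reflects streptavidin binding to arrayed compounds as a control protein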
# Streptavidin (Streptomyces avidinii), sequence (P22629 whole entry, looked up): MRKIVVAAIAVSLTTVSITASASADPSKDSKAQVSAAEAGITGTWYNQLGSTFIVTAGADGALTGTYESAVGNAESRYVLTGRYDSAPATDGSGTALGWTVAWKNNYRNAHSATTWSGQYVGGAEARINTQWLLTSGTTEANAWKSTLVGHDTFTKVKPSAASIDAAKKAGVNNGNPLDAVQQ
# [7] = probe aInhba binding on compound microarray – biochemical, small-molecule microarray, 635/667 nm fluorescence, primary screen (AID 1148); conditions: higher = more signal;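 also: score merges 667nm spot fluorescence with signal-to-noise for antibody binding to printed compounds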
# Torsin-1A (Homo sapiens) [8] = biological target: Torsin-1A (Homo sapiens) (UniProt O14656); assay: TOR1A wild-type binding on microarray – cell lysate, small-molecule microarray, lysate, 635/667 nm, primary screen (AID 1149); conditions: COS7 hTOR1A-WT lysate, 635 nm fluorescence, higher = more signal
# Torsin-1A (Homo sapiens), sequence (O14656 whole entry, looked up): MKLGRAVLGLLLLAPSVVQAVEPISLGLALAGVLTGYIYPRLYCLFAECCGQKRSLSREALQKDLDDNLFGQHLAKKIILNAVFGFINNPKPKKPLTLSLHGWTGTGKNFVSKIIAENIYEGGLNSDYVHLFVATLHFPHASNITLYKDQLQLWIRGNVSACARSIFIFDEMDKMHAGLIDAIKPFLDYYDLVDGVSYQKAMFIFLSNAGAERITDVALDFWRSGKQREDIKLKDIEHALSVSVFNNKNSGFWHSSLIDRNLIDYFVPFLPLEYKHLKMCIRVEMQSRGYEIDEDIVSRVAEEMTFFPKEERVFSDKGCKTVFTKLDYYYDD
# Torsin-1A (Homo sapiens) [9] = biological target: Torsin-1A (Homo sapiens) (UniProt O14656); assay: torsin A mutant lysate binding on microarrays – cell lysate, small-molecule microarray, COS7 lysate, 635/667 nm fluorescence, primary screen (AID 1150); conditions: COS7 hTOR1A mutant lysate, 635 nm fluorescence, higher = more signal;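 also: score pools 667 nm emission and signal to noise measuring lysate protein binding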
# [10] = tested on: Sonic hedgehog protein (Shh); assay: Sonic hedgehog microarray binding compounds – biochemical, small-molecule microarray, 635/667 nm fluorescence, primary screen (AID 1151); conditions: 635 nm fluorescence, higher = more signal;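 also: Shh protein binding to compounds spotted on small-molecule microarray slides; score combines spot fluorescence intensity with signal-to-noise across triplicate slides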
# [11] = optical density shifts of acrAB sulA E. coli – strain DRC41, OD650, 48 h, E. coli filamentation inducer project, primary screen (AID 1152); conditions: higher = more signal, called active from +8 up or from −8 down;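 also: E. coli MC1000 strain DRC41 lacking acrAB efflux pump and sulA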
# [12] = probe aLefty1 binding on compound microarray – biochemical, small-molecule microarray, 635/667 nm fluorescence, primary screen (AID 1153); conditions: higher = more signal;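 also: score merges spot fluorescence with signal-to-noise ratio from the scanned slide images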
# [13] = plasmodial surface anion channel blockers, osmotic lysis – cell-based, P. falciparum Indochina, OD700, 1 h, primary screen (AID 1154); conditions: P. falciparum Indochina infected RBC osmotic lysis, higher = more signal, called active from +8 up or from −8 down
# [14] = plasmodial surface anion channel blockers, osmotic lysis – cell-based, P. falciparum Indochina, OD700, 2 h, primary screen (AID 1155);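 also: lysis reports solute entry through the parasite surface anion channel PSAC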; conditions: P. falciparum Indochina infected erythrocytes, higher = more signal, called active from +8 up or from −8 down
# [15] = changes in parasitized red cell lysis, either direction – P. falciparum Indochina, OD700, 3 h, PSAC antagonist project, primary screen (AID 1156); conditions: P. falciparum-infected erythrocytes, osmotic lysis, higher = more signal, called active from +8 up or from −8 down
# [16] = plasmodial surface anion channel blockers, osmotic lysis – cell-based, P. falciparum Indochina, OD700, 18 h, primary screen (AID 1157); conditions: P. falciparum Indochina infected erythrocytes, osmotic lysis OD700, 18 h; higher = more signal, called active from +8 up or from −8 down
# [17] = S6 kinase pathway phospho-S6 level changes – cell-based, A549, cytoblot, luminescence, serum-stimulated, primary screen (AID 1158); conditions: 5 h, higher = more signal;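 also: serum-stimulated A549 lung adenocarcinoma cells; signal is phosphorylated S6 detected by cytoblot immunostaining with HRP secondary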
# [18] = biological target: NADPH oxidase 2 (Homo sapiens) (UniProt P04839); assay: compounds shifting NOX2 Amplex Red fluorescence – cell-based, HEK293-NOX2, PMA-stimulated, NOX inhibitor project, primary screen (AID 1159); conditions: 45 min, higher = more signal, called active from +8 up or from −8 down; also: test concentration not given here
# NADPH oxidase 2 (Homo sapiens), sequence (P04839 whole entry, looked up): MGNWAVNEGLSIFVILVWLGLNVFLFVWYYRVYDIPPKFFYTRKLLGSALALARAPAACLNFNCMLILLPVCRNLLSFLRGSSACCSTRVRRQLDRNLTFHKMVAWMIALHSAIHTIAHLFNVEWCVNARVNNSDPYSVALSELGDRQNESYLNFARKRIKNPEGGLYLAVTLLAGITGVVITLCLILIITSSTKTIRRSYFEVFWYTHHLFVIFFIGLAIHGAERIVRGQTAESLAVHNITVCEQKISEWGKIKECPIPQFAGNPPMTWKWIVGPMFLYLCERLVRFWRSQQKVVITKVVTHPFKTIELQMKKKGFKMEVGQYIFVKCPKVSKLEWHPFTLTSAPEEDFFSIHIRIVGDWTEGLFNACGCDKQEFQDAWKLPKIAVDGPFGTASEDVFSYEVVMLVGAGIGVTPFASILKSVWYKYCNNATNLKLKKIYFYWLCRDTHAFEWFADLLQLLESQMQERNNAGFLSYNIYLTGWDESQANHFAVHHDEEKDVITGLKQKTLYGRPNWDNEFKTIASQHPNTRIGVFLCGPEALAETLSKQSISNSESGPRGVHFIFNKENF
# [19] = biological target: NADPH oxidase 4 (Homo sapiens) (UniProt Q9NPH5); assay: compounds shifting NOX4 Amplex Red fluorescence – cell-based, HEK293-NOX4, tetracycline-induced, NOX inhibitor project, primary screen (AID 1160); conditions: HEK293-NOX4, Amplex Red H2O2 fluorescence, 45 min; higher = more signal, called active from +8 up or from −8 down
# NADPH oxidase 4 (Homo sapiens), sequence (Q9NPH5 whole entry, looked up): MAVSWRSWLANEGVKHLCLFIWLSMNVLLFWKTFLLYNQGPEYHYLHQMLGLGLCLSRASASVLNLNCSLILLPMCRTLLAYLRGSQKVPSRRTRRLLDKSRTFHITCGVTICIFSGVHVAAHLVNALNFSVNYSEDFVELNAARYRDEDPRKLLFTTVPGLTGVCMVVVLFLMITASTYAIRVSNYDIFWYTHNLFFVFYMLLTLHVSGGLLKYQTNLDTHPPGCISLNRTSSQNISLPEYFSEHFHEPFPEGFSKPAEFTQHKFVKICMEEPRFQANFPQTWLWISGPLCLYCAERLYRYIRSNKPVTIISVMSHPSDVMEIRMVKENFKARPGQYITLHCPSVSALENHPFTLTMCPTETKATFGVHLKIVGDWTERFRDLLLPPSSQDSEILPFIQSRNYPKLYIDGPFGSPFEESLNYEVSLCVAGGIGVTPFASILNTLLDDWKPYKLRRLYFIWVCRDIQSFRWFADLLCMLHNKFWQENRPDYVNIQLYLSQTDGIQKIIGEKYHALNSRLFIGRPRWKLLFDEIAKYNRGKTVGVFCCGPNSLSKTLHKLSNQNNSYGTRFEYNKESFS
# [20] = biological target: NADPH oxidase 5 (Homo sapiens) (UniProt Q96PH1); assay: compounds shifting NOX5 Amplex Red fluorescence – cell-based, HEK293-NOX5, NOX inhibitor project, primary screen (AID 1161); conditions: HEK293-NOX5, ionomycin, 45 min, higher = more signal
# NADPH oxidase 5 (Homo sapiens), sequence (Q96PH1 whole entry, looked up): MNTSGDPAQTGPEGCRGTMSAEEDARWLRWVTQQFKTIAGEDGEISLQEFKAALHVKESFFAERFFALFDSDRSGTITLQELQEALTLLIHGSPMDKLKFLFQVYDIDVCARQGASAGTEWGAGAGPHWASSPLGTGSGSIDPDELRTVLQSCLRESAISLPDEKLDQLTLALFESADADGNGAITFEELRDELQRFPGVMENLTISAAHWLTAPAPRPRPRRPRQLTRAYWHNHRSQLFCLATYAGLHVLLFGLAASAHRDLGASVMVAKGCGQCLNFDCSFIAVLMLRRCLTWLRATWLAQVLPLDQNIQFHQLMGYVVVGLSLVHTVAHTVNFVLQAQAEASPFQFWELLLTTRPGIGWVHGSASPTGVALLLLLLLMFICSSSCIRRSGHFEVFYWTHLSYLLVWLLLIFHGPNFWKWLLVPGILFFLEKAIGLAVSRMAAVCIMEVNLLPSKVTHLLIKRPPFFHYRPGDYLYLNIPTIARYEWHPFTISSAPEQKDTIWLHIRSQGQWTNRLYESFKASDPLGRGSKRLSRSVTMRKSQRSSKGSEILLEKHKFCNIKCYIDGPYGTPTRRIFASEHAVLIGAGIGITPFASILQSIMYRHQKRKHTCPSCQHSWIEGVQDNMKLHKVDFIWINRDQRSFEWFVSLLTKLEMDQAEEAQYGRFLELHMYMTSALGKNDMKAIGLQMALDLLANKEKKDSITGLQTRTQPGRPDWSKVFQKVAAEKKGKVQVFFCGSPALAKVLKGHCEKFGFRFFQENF
SMILES,composite z-score [1],z-score [2],z-score [3],z-score [4],z-score [5],composite z-score [6],composite z-score [7],composite z-score (Torsin-1A (Homo sapiens) [8]),composite z-score (Torsin-1A (Homo sapiens) [9]),composite z-score [10],z-score [11],composite z-score [12],z-score [13],z-score [14],z-score [15],z-score [16],z-score [17],z-score [18],z-score [19],z-score [20]
COc1ccc([Si](C)(C)[C@H]2[C@H](CC(=O)N3Cc4ccccc4C[C@H]3CO)O[C@@]3(C(=O)N(Cc4ccc(N5CCC5=O)cc4)c4ccccc43)[C@@H]2C)cc1,0.66,-6.48 (inactive),0.522 (inactive),0.656 (inactive),-0.317 (inactive),0.679,0.256,1.27,0.574,1.85,0.97 (inactive),0.874,6.86 (inactive),1.45 (inactive),1.46 (inactive),1.11 (inactive),0.414,-0.241 (inactive),0.465 (inactive),-1.64
COc1ccc([Si](C)(C)[C@H]2[C@H](CCn3cc([C@H](O)c4ccccc4)nn3)O[C@@]3(C(=O)N(Cc4cccc(N5CCOC5=O)c4)c4ccccc43)[C@@H]2C)cc1,0.488,-1.78 (inactive),-0.394 (inactive),-0.36 (inactive),1.32 (inactive),0.283,-0.362,0.132,0.199,1.5,-0.454 (inactive),-0.249,26.1 (active),9.3 (active),-0.295 (inactive),1.4 (inactive),0.17,0.0189 (inactive),2.51 (inactive),2.28
O=C1O[C@@H](c2ccccc2)[C@@H](c2ccccc2)N2[C@@H](c3ccc(OCCO)cc3)[C@]3(C(=O)Nc4ccccc43)[C@@H](C(=O)NC[C@H](O)c3ccccc3)[C@H]12,0.0635,-1.19 (inactive),-0.388 (inactive),-0.606 (inactive),2.97 (inactive),0.146,0.0561,0.437,0.14,0.95,-0.29 (inactive),-0.0491,6.58 (inactive),1.85 (inactive),0.539 (inactive),0.779 (inactive),-0.29,1.62 (inactive),0.918 (inactive),0.81
C=CCOC(=O)[C@@H]1[C@H]2C(=O)O[C@H](c3ccccc3)[C@H](c3ccccc3)N2[C@H](c2ccc(OCCOC(=O)[C@@H]3C[C@@H]4C(=O)N5CCC[C@H]5C(=O)N4[C@@H]3c3ccc(O)cc3)cc2)[C@@]12C(=O)Nc1ccc(I)cc12,0.0017,-1.51 (inactive),-1.72 (inactive),-1.48 (inactive),-1.75 (inactive),1.11,-0.101,0.711,0.878,1.82,2.52 (inactive),0.365,2.19 (inactive),0.727 (inactive),2.43 (inactive),-1.31 (inactive),3.17,1.32 (inactive),0.808 (inactive),1.69
CCOC(=O)[C@H]1CC=C2CC1C(=O)N1CCC[C@@H]1[C@@H]2O[Si](C)(C)C(C)(C)C (stereo not given in full),-0.395,-6.23 (inactive),-0.451 (inactive),-0.776 (inactive),-0.661 (inactive),-1.49,-0.238,-0.55,-0.83,0.398,-0.94 (inactive),-0.471,2.09 (inactive),0.493 (inactive),-0.42 (inactive),0.378 (inactive),-0.409,0.461 (inactive),-0.625 (inactive),-3.9
COc1ccc(C(O)C2C=CC3C(=O)N(C)C(=O)C3N2N2CCCCC2)c2ccccc12 (stereo not given),0.533,0.221 (inactive),0.28 (inactive),1.39 (inactive),0.426 (inactive),1.25,0.111,0.466,0.66,-0.474,-1.53 (inactive),0.517,1.24 (inactive),1.05 (inactive),1.01 (inactive),0.778 (inactive),-1.08,0.273 (inactive),-1.72 (inactive),1.03
O=C1c2ccccc2[C@@]2(Cc3ccccc3N(CCN3CCOCC3)C2=O)[C@H](c2ccc(CO)cc2)N1Cc1ccccc1,-0.465,-1.24 (inactive),-1.33 (inactive),0.208 (inactive),-0.297 (inactive),-0.383,-0.231,0.437,0.456,-0.613,1.04 (inactive),-0.0479,0.884 (inactive),-0.273 (inactive),-0.378 (inactive),0.646 (inactive),0.215,0.0706 (inactive),-0.582 (inactive),-0.606
C=CC[C@]12N=C(c3ccc(OCCCO)cc3)O[C@H]1c1ccccc1N(Cc1ccccc1)C2=O,0.373,-3.92 (inactive),0.71 (inactive),-0.389 (inactive),-1.64 (inactive),-0.255,0.153,0.35,1.04,0.351,0.323 (inactive),0.445,28.8 (active),27.9 (active),3.64 (inactive),6.21 (inactive),-0.329,-0.89 (inactive),0.393 (inactive),-0.835
CCCCc1cn(C[C@H](Cc2ccccc2)NC(=O)N[C@H](CO)CCc2oc(C(C)=O)c(C(=O)OC)c2C(=O)OC)nn1,0.276,-2.8 (inactive),-1.09 (inactive),1.02 (inactive),0.549 (inactive),0.881,-0.0448,0.992,0.454,1.99,0.135 (inactive),0.086,1.66 (inactive),-0.983 (inactive),1.21 (inactive),-0.496 (inactive),0.847,-4.81 (inactive),-2.87 (inactive),-2.48
